Experimental data taken from PubChem BioAssay AID540267 (National Center for Advancing Translational Sciences (NCATS), 2011).
About 530 (0.16%) of roughly 340,000 compounds were called active. Inconclusive results (about 2%) are left out. The sample holds actives, similar compounds and a random draw of the others, so the mix is not that of the screen. Values without a mark were called inactive. Rule as the data show it: active = activity change below about -80%; inconclusive = between about -30% and that limit; inactive = weaker than that.

Test: Small Molecules that selectively kill Giardia lamblia: qHTS;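 also: parasites exposed to compound for two days anaerobically before the ATP read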
Details: Giardia lamblia trophozoite viability; at 7.66 µM; hits give low values
Outline: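 Giardia trophozoites, 100 cells per well, were exposed to compounds for 48 hrs at 37 deg C under anaerobic conditions; viability was then read as ATP content by bioluminescence after 15-30 min at room temperature.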
% is scaled to controls: 0 for no effect and ±100 for the full control effect.

First: c1ccc2c(C[n+]3csc4ccccc43)cccc2c1
Second: NC(CSC1(c2ccccc2)c2ccccc2-c2ccccc21)C(=O)O (centres undefined)
The activity change of the first is higher: 3.49% for the first, -0.132% for the second.

First: Cc1ccc(-c2ccc(=O)n(Cc3ccc(F)cc3Cl)n2)cc1
Second: Cc1ccc(-c2nc(=N)sn2Cc2ccccc2)cc1
The activity change of the first is lower: -0.457% for the first, 24.2% for the second.

Going from `N/C(=N/O)c1cccn1Cc1ccccc1[N+](=O)[O-]` to `O=[N+]([O-])c1ccccc1Nc1ccc(O)cc1`, the activity change falls from -2.12% to -6.38%.

First: Brc1nc2ncnc(NCc3ccco3)c2[nH]1
Second: O=[N+]([O-])c1cccc(/C=N/Nc2ncc(Br)cn2)c1
The activity change of the first is lower: -4.89% for the first, 23.3% for the second.

First: Cc1ccc2oc(C(=O)N3CCN(C)C[C@@H]3C(C)C)c(C)c2c1
Second: Cc1noc(NS(=O)(=O)c2ccc(NC(=O)c3oc4ccc(F)cc4c3C)cc2)c1C
The activity change of the first is higher: 11.8% for the first, 6.55% for the second.

Going from `CCCCCCC1(C)NC(c2ccc3c(c2)OCO3)=CC(c2ccccc2O)N1` (centres undefined) to `CCCCNC(=O)Cn1c(SCc2cccc(Cl)c2)nc2ccncc21`, the activity change rises from -22.5% to 12.3%.

First: CC1(C)c2[nH]c3ccccc3c2C[C@H]2C(=O)N(N)CC(=O)N21
Second: Cc1c(C=O)c2ccccc2n1CC(=O)O
The activity change of the first is lower: -11.4% for the first, 21.1% for the second.

Going from `COC(=O)N/N=C/c1ccc(-c2ccc(Cl)c(Cl)c2)o1` to `COC(=O)C(C)N=Cc1ccccc1` (centres undefined), the activity change rises from -7.13% to -3.67%.

Going from `CCOc1ccc(NC(=O)CSc2nnc3c(n2)[nH]c2ccc(S(=O)(=O)N4CCOCC4)cc23)cc1` to `COc1ccc(S(=O)(=O)N2CCN(c3ccc(F)cc3)CC2)cc1-c1noc(C)n1`, the activity change rises from -27.7% to 5.27%.

Going from `Cc1ccc(N2C(=O)C3C(c4ccccc4)(C2=O)C3(c2ccccc2)c2ccccc2)cc1` (centres undefined) to `Cc1ccc(S(=O)(=O)N2CCN(c3nc(-n4cnc5ccccc54)nc4ccccc34)CC2)cc1`, the activity change rises from 6.33% to 11.1%.

Compared with `CCN(CC)/[N+]([O-])=N/Oc1cc(O/[N+]([O-])=N/N2CCCC2CO)c([N+](=O)[O-])cc1[N+](=O)[O-]` (centres undefined), `COc1cc(OC)c2c(C)cc(=O)oc2c1C(CCN1CCCCC1)c1ccc(N(C)C)cc1` (centres undefined) is lower in activity change: 9.52% for the first, 8.97% for the second.

First: CC1(C(=O)NCCc2c[nH]c3ccccc23)C=CC2(CCCCC2)N1C(=O)c1ccccc1 (centres undefined)
Second: Cc1ccc(-c2nn(-c3ccccc3)cc2C(=O)NC2CCC(O)CC2)cc1 (centres undefined)
The activity change of the first is higher: 17.9% for the first, 4.06% for the second.

First: Cc1nc(-c2ccccc2)cn2c1nc1ccccc12
Second: Cc1ccc(Nc2c(-c3ccc(C)s3)nc3ccccn23)cc1
The activity change of the first is higher: 7.53% for the first, 1.31% for the second.

First: O=S(=O)(c1cccc(C(F)(F)F)c1)N1CCN(c2nc(-c3cccs3)nc3ccccc23)CC1
Second: O=C(NCCCN1CCOCC1)c1cn(-c2ccccc2)nc1-c1ccc(F)cc1
The activity change of the first is higher: 27.4% for the first, -14.8% for the second.

Going from `COC(=O)c1ccc(OCC(O)CN(CCO)CC(O)Cn2ccc3ccccc32)cc1` (centres undefined) to `COc1ccc(Cn2c(=O)[nH]c3cc(C(=O)N4CCN(C(=O)c5ccco5)CC4)ccc3c2=O)cc1`, the activity change falls from 8.7% to -2.35%.

Going from `CC(C)=CCN1CCN(CCCc2ccccc2)CC1CCO` (centres undefined) to `Cc1noc(C)c1NC(=O)Nc1cccc2c1O[C@H](CN(C)C(=O)Nc1ccccc1)[C@@H](C)CN([C@H](C)CO)C2=O`, the activity change falls from 23.8% to 8.07%.

Going from `Cc1noc(C)c1NC(=O)Nc1ccc2c(c1)C(=O)N([C@H](C)CO)C[C@H](C)[C@@H](CN(C)C(=O)Nc1ccc(C(F)(F)F)cc1)O2` to `COc1ccc2nc(N3C(=O)C(O)=C(C(=O)c4ccco4)C3c3ccco3)sc2c1` (centres undefined), the activity change falls from 41.7% to 1.49%.

Going from `COC(=O)C(CC(C)C)NS(=O)(=O)c1cc(Br)ccc1Br` (centres undefined) to `O=C(c1ccc2nc(N3CCOCC3)sc2c1)N1CCN(c2ccc(Cl)cc2)CC1`, the activity change rises from -10.7% to -10.4%.

Work on `O=C(NCC1CC1)C1(C(F)(F)F)C/C(=C\CCO)CCCO1` (centres undefined) yielded an activity change of -14.8%.

In the case of `O=c1c([N+](=O)[O-])cccn1Cc1ccc(F)cc1Cl`, the activity change is reported as -94.3% (active).
In the case of `O=[N+]([O-])c1ncc(Br)cc1Nc1ccccc1`, the activity change is reported as -90.1% (active).
In the case of `COC(=O)N/N=C/c1c[n+]([O-])c2ccccc2[n+]1[O-]`, the activity change is reported as -80.1% (active).
With `CC(=O)c1c(C)n([O-])c2ccccc2[n+]1=O` the activity change was -80.7% (active).
For `O=C(N/N=C/c1ccc([N+](=O)[O-])o1)c1cn(-c2ccccc2)nc1-c1ccc(F)cc1`, the activity change was -93% (active).
For `C[C@H](CO)N1C[C@H](C)[C@H](CN(C)C(=O)Nc2ccc(C(F)(F)F)cc2)Oc2c(NC(=O)c3ccncc3)cccc2C1=O`, the activity change was -89.7% (active).
In the case of `COc1ccc2nc(N3CCN(C(=O)c4ccc([N+](=O)[O-])o4)CC3)sc2c1`, the activity change is reported as -98.8% (active).
